High-throughput results as filed in PubChem.
This is a sample that favours compounds with a hit; in the whole collection about 6.3% have one here.
MK inhibit – blocks S. pneumoniae mevalonate kinase | purified MK, PK/LDH-coupled NADH absorbance 340 nm | inhibition, % at 10 µM | 0.48% of 65,000 active | AID 555;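 active = ranked among the strongest by inhibition in the single 10 µM screen, a fixed top-ranked set picked for dose follow-up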
A340 absorber – compounds absorbing at 340 nm; compound absorbance at 340 nm, fold over control; fold change at 10 µM; 65,000 tested, under 10 active;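 active = at 10 µM dose, initial 340 nm absorbance at least 2 fold that of control wells; inactive = change under 2 fold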;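 note: initial absorbance extrapolated from kinetic A340 decline of NADH oxidation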
NADH coupling – inhibition of NAD/NADH coupling enzymes, library profiling; AID 774; IC50, µM (highest dose often 10 µM), inactives show at the highest dose inhibition; coupled PK/LDH NADH assays, four targets; 0.02% of 65,000 active;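 active = single-dose screening hits from any of four coupled enzyme assays that gave an IC50 when retested across doses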;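 note: the DPM-DC format reads NADH fluorescence rather than 340 nm absorbance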
Autofluor 339 – intrinsic fluorescence of library compounds, ex339/em460 – biochemical, MLSMR library, data from DPM-DC assay, artefact control, profiling panel; compound autofluorescence, ex339/em460 nm, NADH buffer; stronger effect = higher value; 1 = no-compound wells, NADH background; fluorescence fold increase at 10 µM; 5.5% of 65,000 active; AID 709;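 active = at 10 µM, mean starting fluorescence two-fold or more over control wells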;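 note: signal is the first read of a kinetic run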
PMK inhibit – inhibitors of Streptococcus pneumoniae phosphomevalonate kinase. 0.49% of 65,000 active. purified PMK, PK/LDH-coupled NADH absorbance 340 nm. inhibition, % at 10 µM;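 active = top-ranked compounds by inhibition in the single 10 µM screen, taking a fixed number of the strongest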;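 note: 0% = full reaction with DMSO carrier and 100% = background rate without enzyme reaction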
Spn DPM-DC inh – inhibitors of Streptococcus pneumoniae diphosphomevalonate decarboxylase | purified DPM-DC, PK/LDH coupled NADH fluorescence | calls only at 10 µM | 0.49% of 65,000 active;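 active = the 320 compounds with the highest percent inhibition in the single-dose primary screen, excluding strongly autofluorescent ones, cut at about 32% in these data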;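 note: kinetic rate of NADH fluorescence loss reporting ADP formed by the decarboxylase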
Numbers without * were called inactive; i = inactive; / = no result shown; + = active, no number; ! = not active in a repeat.

SMILES	MK inhibit	A340 absorber	NADH coupling	Autofluor 339	PMK inhibit	Spn DPM-DC inh
CCc1ccc2[nH]c(=O)c(CN(CCCN3CCOCC3)C(=O)Nc3ccccc3)cc2c1	5	1	5%	1.4	11	i
COc1nc(-c2ccc(Cl)cc2)ccc1-c1noc(-c2ccncc2)n1	13	1	7%	2.8*	11	i
CCC(C)(C)NC(=O)CN(C(=O)c1snc(C(N)=O)c1N)c1ccc2c(c1)OCO2	0	1	4%	1.1	0	i
CCOC(=O)c1cc2c(=O)n3ccccc3nc2n(CCOC)c1=NC(=O)C(C)(C)C	6	1.1	9%	2.3*	12	/
COc1cc(C(C)=O)ccc1OCC(=O)c1cc(C)n(C2CC2)c1C	0	1	6%	1	19	i
Cc1nn2cc(-c3ccc(-c4ccccc4)cc3)nc2s1	5	1.1	10%	2.2*	15	i
CCOc1ncccc1C(=O)Nc1ccc(-c2cn3ccsc3n2)cc1	0	1.1	11%	2.1*	21	/
CN(Cc1c(O)ccc2c1oc(=O)c1ccccc12)C1CCCCC1	50*	1.1	8.8µM*	1.2	18	i
O=S(=O)(c1ccc(F)cc1)N1CCC(N2CCN(c3ccccc3)CC2)CC1	9	1.1	6%	1.1	10	i
OCCN(Cc1ccccc1)Cc1ccccc1F	48*	1.1	19%	1.1	7	i
CCOC(=O)c1c(C)c(C(=O)N(C)C2CCCCC2)c(C)n1C	9	0.98	9%	1.1	17	i
COc1cc2c(cc1OC)CN(Cc1cccs1)CC2	48*	1.1	22%	1.2	13	i
Cn1c(O)c(C=Nc2ccc(Cc3ccncc3)cc2)c(=O)n(C)c1=O	3	1.1	2%	1	4	i
CCCn1c(=O)c(C(=O)Nc2nnc(C)s2)c(O)c2ccccc21	10	1	7%	1.1	10	i
CC1(C)CC(=O)C2=C(C1)N(Cc1ccco1)C(=O)C2(NC(=O)C1CCCCC1)C(F)(F)F (configuration not stated)	0	0.99	4%	1	9	i
COc1cc(/C=N/n2nnnc2N)ccc1O	1	1.1	9%	1.3	9	i
COc1ccc(CN2CCN(c3ccccn3)CC2)c(OC)c1	36	1	20%	1.1	23	i
COc1ccc(N2CCN(c3nc4c(c(=O)[nH]c(=O)n4C)n3CCCc3ccccc3)CC2)cc1	1	0.98	2%	1	0	i
COc1ccc2[nH]c(=O)c(CN(Cc3ccco3)C(=O)c3ccccc3)cc2c1	8	1.1	8%	3.7*	8	/
COc1cc(NS(=O)(=O)c2ccc(Br)cc2)c(OC)cc1NC(=O)c1ccco1	0	1	6%	1.1	17	i
O=C1NC(c2ccco2)Nc2ccccc21 (configuration not stated)	5	0.99	4%	2.9*	15	/
O=C(Cn1nnc(-c2ccc(Cl)cc2)n1)NCC1CCCCC1	4	0.98	9%	1	23	i
CCOc1cccc(OCCCNCCCOC)c1	40*	1.1	13%	1.1	0	i
CCc1ccc(NC(=O)c2cnc3scc(C)n3c2=O)cc1	14	1.2	26%	1.2	4	+
COC(=O)Cc1ccc2c3ccccc3n(C)c2c1	8	1.1	4%	1.2	0	i
SMILES	MK inhibit	A340 absorber	NADH coupling	Autofluor 339	PMK inhibit	Spn DPM-DC inh
COC(=O)Nc1c(C(=O)OC)cc(OC)c(OC)c1OC	8	1	7%	1.2	12	i
CCCCc1c(C)c2ccc(OCC(C)=O)cc2oc1=O	0	1.1	2%	2.3*	4	/
Nc1c(C(=O)NC2CCCC2)c2nc3ccccc3nc2n1N	14	1.1	9%	1.2	12	i
COc1ccc2oc(-c3ccccc3)c(C(N)=O)c2c1	4	1.1	2%	2.1*	0	/
Cc1nc2ccccc2n2c(O)c(CC(=O)O)cc12	2	1	15%	1.2	42*	i
CN1CCN(c2nc3c(c(=O)n(C)c(=O)n3C)n2Cc2cccc3ccccc23)CC1	+	0.98	5%	1	3	i
Nc1c(C(=O)NC2CCCCC2)c2nc3ccccc3nc2n1/N=C/c1ccco1	9	1.1	11%	3.7*	13	/
CCOC(=O)c1c(NC(=O)c2cccs2)sc(C(=O)N2CCOCC2)c1C	0	1.1	10%	1.4	19	i
CCCn1c(SCC#N)nc2c(c1=O)C1(CCCC1)Cc1ccccc1-2	0	1.1	3%	1	9	i
Cc1csc(NC(=O)C2CCC(C)(C(=O)O)C2(C)C)n1 (configuration not stated)	5	1	11%	1.1	29*	i
COc1ccc(OC)c(NS(=O)(=O)Cc2ccccc2)c1	15	1	3%	0.99	2	i
C=CCn1nnc2sc3c(c2c1=O)CCC(C)C3 (configuration not stated)	15	1.1	6%	0.98	0	i
CCCCOC(=O)c1cc(=O)[nH]c2ccccc12	6	1.1	8%	2.1*!	10	i
CC(=O)Nc1nc2n(n1)C(c1ccc(F)cc1)C=C(c1ccccc1)N2 (configuration not stated)	8	1.1	4%	3.4*	0	/
Cn1cc(CN2CCN(c3ccccc3)CC2)c2ccccc21	0	0.99	4%	1.1	11	i
CCn1cc(C(=O)OCC(=O)NCc2ccc3c(c2)OCO3)c(=O)c2ccc(C)nc21	2	1	1%	1	1	i
Cc1cnc(-c2nnc(N(C)C(=O)C3CCOC3)s2)cn1 (configuration not stated)	7	1.1	8%	2*	5	i
CCOc1ncccc1C(=O)NCC1COc2ccccc2O1 (configuration not stated)	2	1	1%	1.1	0	i
Cc1cc(C)c2c(c1)-c1cc(C)nn1C(c1ccc3c(c1)OCO3)N2 (configuration not stated)	4	0.99	6%	2.7*	5	i
CC(C)c1ccc2oc(-c3ccc(NC(=O)c4ncn[nH]4)cc3)nc2c1	12	1.1	8%	3.6*	4	/
CCOC(=O)NC(Nc1cc(C)ccn1)(C(F)(F)F)C(F)(F)F	6	1	10%	1.1	8	i
CN(C(=O)c1ccncc1)c1nnc(-c2cccnc2)s1	0	0.99	4%	1.1	12	i
CCOC(=O)c1c(NC(=O)c2ccc(Br)o2)sc(C)c1CC	3	1.1	2%	2.1*	0	/
COC(=O)c1ccc(NC(=O)Cn2nnc3ccccc32)cc1	8	1.1	3%	1	10	i
COc1cccc(N2CC(C(=O)Nc3ccc(C(=O)OC(C)C)cc3)CC2=O)c1 (configuration not stated)	10	1	7%	1.1	4	i
